# Source: PubChem BioAssay (NCI)
# Values joined by “and” are separate entries in the source; they are usually repeats but may differ in a detail not shown here. Identical values can stand only once. About 83,000 compounds went through this panel and 20% of them were active in at least one assay; those are over-represented in the sample as a whole.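 Method: cells in 96-well plates; compound added at one concentration; 48 h incubation; percent growth measured; values under 10 scored active.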 Unmarked numbers belong to inactive results. Active and inactive are the calls of the source.
# Columns and labels:
# Assay in all cases: NCI-60 one-dose screen, 48 h (100 = growth as untreated, 0 = no growth, -100 = all killed)
# Settings in all cases: 10 µM unless noted
# [1] = system: NCI-H23 lung
# [2] = system: NCI-H226 lung
# [3] = system: NCI-H322M lung
# [4] = system: HOP-62 NSCLC
# [5] = system: NCI-H460 lung
# [6] = system: HOP-92 NSCLC
# [7] = system: NCI-H522 lung
# [8] = system: A549/ATCC NSCLC
# [9] = system: 786-0 renal
# [10] = system: COLO 205 colon
# [11] = system: DU-145 prostate
# [12] = system: K-562 leukemia
# [13] = system: MALME-3M melanoma
# [14] = system: MDA-MB-231 breast
# [15] = system: RXF 393 renal
# [16] = system: SF-268 CNS
# [17] = system: SF-295 CNS
# [18] = system: SF-539 CNS
# [19] = system: UACC-257 melanoma
# [20] = system: M14 melanoma
SMILES,growth [1],growth [2],growth [3],growth [4],growth [5],growth [6],growth [7],growth [8],growth [9],growth [10],growth [11],growth [12],growth [13],growth [14],growth [15],growth [16],growth [17],growth [18],growth [19],growth [20]
O=C(Cc1c(-c2ccccc2[N+](=O)[O-])n(-c2ncnc3c2c(-c2ccccc2)c(-c2ccccc2)n3Cc2ccccc2)[nH]c1=O)c1ccc(Cl)c(Cl)c1,9.58% (active),24.7%,42.7%,49.3%,15.9%,-3.98% (active),-10.1% (active),25.6%,36.2%,43.1%,32.2%,12%,-12.6% (active),33.5%,31.7%,30.9%,3.25% (active),38.2%,11.5%,14.6%
Cc1cc(C2(c3cc(C)c(OCC(O)CNc4c(C)n(C)n(-c5ccccc5)c4=O)cc3C(C)C)OC(=O)c3ccccc32)c(C(C)C)cc1OCC(O)CNc1c(C)n(C)n(-c2ccccc2)c1=O (stereo not given),34.7%,42%,61%,52%,18.2%,-9.82% (active),8.24% (active),22.4%,24.2%,10.6%,50.7%,4.53% (active),26.3%,-36.5% (active),1.98% (active),32.6%,24%,38.9%,27.5%,29.2%
CN(C)c1nc(NCCNS(=O)(=O)c2ccc(C(=O)/C=C/c3ccc(F)cc3)cc2)nc(N2CCOCC2)n1,50.9%,74%,84.4%,76.2%,78.5%,77.8%,28.7%,7.37% (active),-55.7% (active),35%,33.3%,0.84% (active),84.8%,36.4%,76.6%,73%,79.2%,12.2%,70.1%,12.7%
CC1(C)CC(=O)C2=C(C1)OC(N)=C(c1nc3ccccc3[nH]1)C2c1ccc(Cl)cc1 (stereo not given),46.5% and 106%,65.7% and 123%,51.3% and 101%,87% and 116%,57% and 112%,54.8% and 119%,55% and 111%,64.6% and 115%,62.1% and 102%,78.8% and 121%,74% and 99.8%,61.5% and 104%,41.8% and 97.3%,79.1% and 105%,55% and 106%,67.8% and 102%,22.9% and 103%,29.3% and 106%,97.4% and 109%,85.6% and 118%
CC[C@@]12CC(C(=O)OC)=C3Nc4cc5c(cc4[C@@]34CCN(C[C@H]3O[C@H]31)[C@@H]24)[C@@H]1[C@H](O5)[C@@H](O)[C@@]2(CC)CC(C(=O)OC)=C3Nc4cc(O)ccc4[C@@]34CCN1[C@@H]24,-53.9% (active),-50.9% (active),-43% (active),-54.4% (active),-26.6% (active),-27.3% (active),-44.9% (active),4.31% (active),-89.3% (active),-61.5% (active),7.47% (active),-8.19% (active),-39.6% (active),-70.4% (active),-98.4% (active),10.3%,-63% (active),-53.1% (active),-23.5% (active),-61.4% (active)
CC(C)(C)c1ccc(OCc2nc3ccccc3n2-c2cccc(N)c2)cc1,50.1% and 100%,61.1% and 103%,94.8% and 104%,88.6% and 102%,78.2% and 109%,41.6% and 106%,74.5% and 103%,66.6% and 107%,80.9% and 102%,77.6% and 114%,80.8% and 124%,33.3% and 101%,48.7% and 101%,53.4% and 106%,75.3% and 90.7%,74.4% and 112%,57.7% and 100%,66.7% and 100%,73.8% and 111%,99.8% and 103%
CN1C(=O)C2(C(C#N)=C(c3ccc(Cl)cc3)Nc3c2c(-c2ccccc2)nn3-c2ccccc2)c2ccccc21 (stereo not given),80%,69.3%,87.5%,44.5%,92.4%,75.1%,85.8%,89.7%,97.2%,85.9%,93.6%,40.8%,78.9%,46.1%,77%,93.5%,77.4%,-85.3% (active),112%,77.2%
